# Results published in ChEMBL document CHEMBL3988442, “University of Dundee, Small-Polar-MMV Screening Library” (2021).
# Target: AMP-activated protein kinase, AMPK (Homo sapiens) (UniProt P54646+O43741+P54619+Q9UGJ0+Q9Y478+Q13131+Q9UGI9)
# Experiment: AMP-dependent Kinase enzyme assay. An in vitro enzyme assay that detects ADP turnover that is directly proportional to AMPK activity. This uses naive AMPK that is activated during the assay with MK-8722
# Assay type: functional
# Parameters: scale not given: direction of the effect not stated beside the values
# Conditions: 30 µM
row,Structure (SMILES),Percent Effect [%]
1,CCOC(=O)N1CCC(NC(=O)c2cccc(C3CCCNC3)c2)CC1 (stereo not given),7.59
2,O=C(OCC1CCCN1)c1cccc(NC(=O)c2ccco2)c1 (stereo not given),-4.3
3,c1ccn2c(C3CCCN3Cc3nc(C4CC4)no3)nnc2c1 (stereo not given),2.28
4,CCCC(=O)NC1CCCN(c2nc3ccccc3cc2CO)C1 (stereo not given),6.66
5,O=S(=O)(NCCCn1cncn1)c1ccc2c(c1)CCCC2,6.33
6,CC(NS(N)(=O)=O)c1ccc(OCc2ccc(F)cc2)cc1 (stereo not given),3.51
7,CCC(C(=O)NC1(COC)CCCC1)n1cccn1 (stereo not given),-12
8,CC(C)NC(=O)c1nc(Cn2c(C(F)(F)F)nc3ccccc32)no1,6.13
9,Cc1nc(NC(=O)C(C)N(C)Cc2cccc(C#N)c2)sc1C (stereo not given),7.53
10,O=C(CCNCc1cccc2c1OCCCO2)NC1CCCC1,-8.82
11,Cc1ccc(CCc2nc(C3CCOC3)no2)o1 (stereo not given),10.1
12,COc1ccc(C(=O)N2C[C@@H](O)[C@H](NCCc3ncccc3C)C2)cc1,-1.16
13,CC(C)(C)NC(=O)CNc1ncc(Br)cn1,7.93
14,Cn1c(N)nnc1SCc1c(F)cccc1Br,4.93
15,COC(=O)CSCc1noc(-c2ccc(C)cc2)n1,-5.29
16,COc1cc2c(cc1CNCc1cccnc1OC)OC(C)C2 (stereo not given),0.485
17,O=C(NCc1csc(Br)c1)Nc1cn[nH]c1,-3.79
18,CCc1cc(NCCCNS(C)(=O)=O)nc(-c2ccncc2)n1,-3.23
19,N#CCCN(CCC#N)C(=O)c1cccc(N2CCNC2=O)c1,-2.85
20,O=C(CN1CCC(c2nnc(C(F)(F)F)o2)CC1)Nc1cccc(Cl)c1,-5.71

row,Structure (SMILES),Percent Effect [%]
1,N#Cc1ccc(SCCC(=O)O)cc1,6.5
2,O=C(NCC(=O)N1CCN(c2ccccc2)CC1)c1sccc1C1CC1,-5.62
3,CCc1nsc(N2CCCN(CC(=O)N(C)C3CC3)CC2)n1,7.28
4,O=C(O)CN(Cc1ccsc1)CC1CCCO1 (stereo not given),10.1
5,CC(C)c1nc(CN(C)S(=O)(=O)c2cccs2)cs1,4.38
6,Cc1noc(C)c1-c1n[nH]c2c1CN(S(=O)(=O)c1cccnc1)CC2,1.02
7,CCn1cnnc1CCNC(=O)CCNC(=O)c1ccccc1F,-0.474
8,NC(=O)CC1CCN(Cc2ccccc2OCC(F)(F)F)CC1,-3.02
9,N#CCCN(Cc1ccccn1)C(=O)c1cccc(CN2CCCC2)c1,0.67
10,Cc1ncn(CCNC(=O)Nc2ccc(F)c(Cl)c2)c(=O)c1C,2.03
11,COc1ccc(CNC(C)c2cnn(C)c2)cc1OC1CCCC1 (stereo not given),8.55
12,COc1cc(F)cc2sc(NC(=O)COCC3CCCO3)nc12 (stereo not given),1.22
13,CCOC(=O)C1(NC(=O)CCNc2cc(C)ccc2OC)CCCCC1,6.8
14,CCCn1cc(-c2cc(C(=O)N(C)C)c3ccc(OC)cc3n2)cn1,8.93
15,Cc1cc(NC(=O)C(C)NCCn2cccn2)no1 (stereo not given),-0.416
16,COc1ccc(Cn2c(CCc3c(C)n[nH]c3C)n[nH]c2=O)cc1,-3.53
17,O=C(CCn1cccn1)N1CCC(c2nnc(-c3ccsc3)o2)CC1,4.17
18,C[C@@H](N)C(=O)N1CCC(c2[nH]ncc2-c2ccccc2)CC1,-8.89
19,CCC(NC(=O)c1cc(NC(C)=O)ccc1Cl)c1cc(C)ccn1 (stereo not given),2.39
20,CCCc1cc(=O)[nH]c(-n2nc(-c3cccs3)cc2N)n1,-6.1
